The values below come from PubChem BioAssay.

Several values for one entry are separate records, joined by “and”; a condition that tells them apart may be missing. Equal entries are not always repeated. For part of these data: Measured potencies and affinities stand elsewhere. Activity calls are given as the source filed them.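 How the source made its calls, unless noted: active means thallium flux through the channel raised or lowered by more than 3 SD from vehicle-only wells, actives on both sides; inactive means the rest.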

Test [1] is described as follows: blockers of polyQ-driven CASP3 activation – cell-based (AID 1583). Conditions: polyglutamine-induced caspase-3 activation, cell assay; stronger effect = higher value;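 tested at 10 µM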.
Test [2] can be described thus: yeast 75Q aggregation reduction – 75Q-TubU reporter (AID 1593). Conditions: Yeast 75Q polyglutamine aggregation reporter.
A short description of test [3]: restoration of touch response, mutant HTT neurons – whole organism, C. elegans mechanosensory neurons, N-terminal huntingtin (AID 1599). Conditions: C. elegans polyQ-huntingtin mechanosensory neurons, stronger effect = higher value.
Test [4] can be described thus: blockers of cytochrome c efflux from mitochondria – biochemical, purified mitochondria (AID 1603).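 Further: mouse liver mitochondria challenged with calcium chloride; signal normalized to the plate average as 100%.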 The following applies: stronger effect = lower value.
Test [5] in a line: polyglutamine aggregate formation blockers (AID 1604). The following applies: polyglutamine-induced protein aggregation inhibition assay; stronger effect = higher value; tested at 2.5 µM.
The nature of test [6]: glutamate transport activators, MN-1 cells, MN-1 cell line (AID 1612).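 Further: tested at 1 µM final; 0% = mean of DMSO vehicle wells on each plate; positive means more glutamate uptake than control and negative means less.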 The following applies: MN-1 motor neuron cells, stronger effect = higher value.
Test [7] in a line: 75Q-TubH aggregate inhibition, S. cerevisiae, yeast (AID 1616). The following applies: S. cerevisiae 75Q-TubH polyglutamine aggregation suppression; stronger effect = higher value.
Test [8] can be described thus: signal quenchers or enhancers, Cy5 substrate/SSB – biochemical, NIH Clinical Collection, E. coli SSB, artefact control for HCV NS3 helicase inhibitor project (AID 743268; call rule not given here). The following applies: Cy5-oligo bound E. coli SSB, fluorescence interference.
The subject of test [9] is Hepatitis C virus NS3 helicase. In words: blockers of NS3h binding to DNA – biochemical, fluorescence polarization, NIH Clinical Collection, primary screen (AID 743270; call rule not given here). Conditions: NS3 helicase binding to Cy5-dT15 DNA, stronger effect = higher value, concentration not given here.
Test [10] concerns the target Single-stranded DNA-binding protein (Escherichia coli (strain K12)) (UniProt P0AGE0). In words: SSB-ssDNA binding inhibitors – biochemical, fluorescence polarization, NIH Clinical Collection, counter-screen for HCV NS3 helicase inhibitor project (AID 743271; in the data active means inhibition above about 28%). The following applies: E. coli SSB-DNA binding, stronger effect = higher value, concentration not given here. (In general: Fluorescence polarisation rises when a labelled molecule tumbles more slowly, as on binding a larger partner.)

The nature of test [11]: compounds distorting NS3 helicase fluorescence signal – biochemical, NIH Clinical Collection, artefact control for HCV NS3 helicase inhibitor project (AID 743272; call rule not given here;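 further: HCV NS3 helicase with a Cy5 labelled single stranded DNA probe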). Conditions: fluorescence interference counterscreen, HCV NS3 helicase assay; stronger effect = lower value. For orientation: A counterscreen serves to expose hits that act by an unwanted route or on another target.
Test [12] can be described thus: galactose survival enhancers in mitochondrial complex I cybrids – cell-based, galactose medium, ATP luminescence, primary screen (AID 1645843;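 active means z-score of at least 1.8 in each of two replicates, scored against plate mean and spread of sample wells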;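 further: positive z means more ATP and so rescue of galactose-driven cybrid death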). The following applies: complex I mutant cybrid cells, 72 h, stronger effect = higher value.
The subject of test [13] is R275C. In words: BK channel mutant inhibitors and activators – cell-based, U2OS BacMam, thallium flux, beta subunits, selectivity assay, profiling panel (AID 1259406).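 Further: initial slope of Thallos dye fluorescence rise after thallium is added; log ratio against the mean of 0.3% DMSO vehicle wells on the same plate.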 The following applies: U2OS BacMam BK variants, at 30 µM.
For test [14], the system named is R275C/beta1. Described as above. Conditions: U2OS BacMam BK variants, at 30 µM.
The test system of test [15] is R275C/beta2Delta. Described as above. Conditions: U2OS BacMam BK variants, at 30 µM.
The test system of test [16] is R275C/beta4. Described as above. The following applies: U2OS BacMam BK variants, at 30 µM.
The test system of test [17] is R275C/Slo1WT/beta2. The description is as above. Conditions: U2OS BacMam BK variants, at 30 µM.
Test [18] can be described thus: compounds altering viability of human ES cells (AID 493140; call rule not given here;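 further: cells exposed to compounds for four days before counting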). The following applies: human embryonic stem cell survival screen; stronger effect = higher value.
Test [19] in a line: viability loss with induced miR-34 in A549 – imaging, A549 dox-inducible miR-34, nuclei and caspase counts, primary screen (AID 1347080). Conditions: A549 miR-34 inducible, Hoechst nuclei count, 48 h.
Test [20] can be described thus: growth inhibition, single agents and combos, ICB984, cell-based, cisplatin or BGB combos, synergistic combos for chromothripsis tumors (AID 1671451; call rule not given here;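 further: cells exposed for 96 hours before readout; 0% = vehicle DMSO and 100% = killing by high DMSO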). The following applies: ICB984 medulloblastoma cells, drug combinations, stronger effect = higher value.

A word on the inhibition: it is the change of the read-out against control, counted positive when it falls.

In the case of `O=c1[nH]cnc2[nH]ncc12`, the inhibition in test [1] was 14.4%; in [9] it was -5% (inactive); in [10], -3.53% (inactive). This molecule also displayed a score in test [2] of 1.09. In test [3], this molecule registered a rescue above control of 2.94. In addition, in test [4], the cytochrome c release ratio is 0.77. Moreover, in test [5], the inhibition of aggregation was found to be 60.9%. Also, in [6], the glutamate uptake change is -7.44%. Further, in [7], the aggregation suppression score was found to be 1.87. Besides, the fluorescence ratio in test [8] is 1.02 (inactive); in [11], 0.99 (inactive). In addition, the z-score in [12] is 0.315 (inactive) and -0.255 (inactive). Also, the log fold change Tl+ flux is 0.00104 (inactive) in test [13]; 0.0222 (inactive) in test [14]; 0.0262 (inactive) in [15]; 0.0379 (inactive) in test [16]; 0.0394 (inactive) in [17].
As for `CCCc1cc(=O)[nH]c(=S)[nH]1`, the inhibition is -28.5% in test [1], -1.36% (inactive) in test [9] and 0.29% (inactive) in test [10]. Moreover, in test [2], the score came to 1.06. In [3], this molecule gave a rescue above control of -2.2. Also, the cytochrome c release ratio in [4] stood at 1.02. The molecule also registered an inhibition of aggregation in [5] of 48%. Further, in [6], the glutamate uptake change was 4.57%. This molecule came in with an aggregation suppression score in test [7] of 1.14. The survival in test [18] is 31.3 (inactive). Moreover, the results for the fluorescence ratio in [8] and in test [11] were 1.04 (inactive) and 0.97 (inactive), respectively. Further, the fold change in test [19] (measured here: relative caspase fold change +Dox/-Dox) is 1.49 and 1.36 and 2.91. Also, the cell count in test [19] (measured here: total cells with miR-34 induction, stronger effect = lower value) was 10600 and 9200 and 7970. In test [12], the z-score was 0.835 (inactive). The log fold change Tl+ flux in [13] was -0.0214 (inactive); in [14], -0.00439 (inactive); in test [15], -0.0158 (inactive); in test [16], -0.0141 (inactive); in [17] it was 0.0488 (inactive).
As to `O=C(O)CCCc1ccccc1`, the fluorescence ratio in [8] is 0.99 (inactive); in test [11] it was 0.92 (inactive). The inhibition in test [9] is -2.27% (inactive); in test [10], 1.05% (inactive); in test [20] (BGB IC20 combo, at 0.005 µM), -2.57%; in [20] (BGB IC40 combo, at 0.005 µM), -13.4%; in test [20] (BGB IC40 combo, at 0.05 µM), 6.23%; in test [20] (at 0.5 µM), -32.1% (inactive). Further, the inhibition in [20] (cisplatin combo, at 0.05 µM) was 3.61%; in [20] (cisplatin combo, at 0.5 µM), -38.8%; in [20] (cisplatin combo, at 5 µM) it was -20.8%; in test [20] (measured here: 5 uM single agent, at 5 µM) it was -6.76%. In addition, the z-score in test [12] is -0.305 (inactive) and -0.05 (inactive) and 0.3 (inactive). Moreover, the log fold change Tl+ flux was -0.048 (inactive) in test [13]; 0.0568 (inactive) in test [14]; -0.0698 (inactive) in test [15]; 0.032 (inactive) in test [16]; 0.0104 (inactive) in test [17].
For the molecule `O=C(O)c1cccnc1`, the inhibition in test [1] was 1.52%. In test [2], this molecule returned a score of 1.31. Further, in test [3], the rescue above control stood at 2.74. The cytochrome c release ratio in test [4] stood at 0.86. Besides, the inhibition of aggregation in test [5] is 67.8%. Further, the glutamate uptake change in test [6] was -8.8%. In addition, the aggregation suppression score in [7] was found to be 1.88. Moreover, the survival in test [18] was 4 (inactive). Also, the values for the fluorescence ratio in test [8] and in test [11] were 1.05 (inactive) and 0.99 (inactive), respectively. In addition, the z-score in test [12] is 0.63 (inactive). In addition, the log fold change Tl+ flux in test [13] is 0.0183 (inactive); in test [14] it was -0.00198 (inactive); in [15] it was 0.0288 (inactive); in [16], 0.0274 (inactive); in [17], -0.00368 (inactive).
In the case of `COc1ccc(Cl)cc1C(=O)NCCc1ccc(S(=O)(=O)NC(=O)NC2CCCCC2)cc1`, the inhibition in test [1] is 0.35%; in test [9], -2.27% (inactive); in [10], 1.05% (inactive). The score in test [2] was -0.18. In addition, in test [4], the cytochrome c release ratio was found to be 1.09. Further, the inhibition of aggregation in [5] was found to be 45%. Besides, the glutamate uptake change in test [6] was 34.4%. Moreover, the aggregation suppression score in [7] was found to be 1.07. For the same molecule, the survival in test [18] is 5.42 (inactive). The fluorescence ratio in [8] and in test [11] was 0.97 (inactive) in each case. Also, the log fold change Tl+ flux in test [13] is 0.027 (inactive); in test [14], 0.142 (active); in test [15], 0.0874 (inactive); in test [16] it was 0.162 (active); in test [17], 0.00644 (inactive).
